Results published in the OligoGym collection.

target: PHF15; experiment: pooled miR-30 sensor sort-seq; sequence = guide strand; conditions: shRNA
Note: reference of the scale not given here.

Row | Sequence | sensor-assay potency score (higher = more potent)
1 | TTGTCTGGAGTCGTCCGTGAAC | -1.11
2 | TTGTCCACCTCGTCGGTCTTGG | -0.798
3 | ATCTCGTCCAAGTCATAGCGGC | -1.39
4 | TTGACCTCATCGTTGTCTGCTA | -0.147
5 | TGTCGCATGACTGTCAGTGGTG | -0.605
6 | TTGAACTTGACCTCATCGTTGT | 0.744
7 | TAATATAGTCCGCATTTCCAGG | -1.26

target: PHF19; experiment: as above; conditions: shRNA

Row | Sequence | sensor-assay potency score (higher = more potent)
8 | TTCTTGATCTCCTTGCCGCAGA | -0.66
9 | TAGTTGGTGATAGATGACTTGA | -1.21
10 | TTTTCTTCTATAAACTCGCCTT | -0.149
11 | TGAATCTTTTTGAAGGTGCAGA | 0.0337
12 | TTTTATAACTGTTCAGAGCGTT | 0.145
13 | TTGTTCTTGACCTTCGCCAGGG | 0.174
14 | TTGAATTTCATCCAGCGTGAAG | -1.1
15 | TTTATAACTGTTCAGAGCGTTG | -1.51
16 | TTTGAAGTTGTTCTTGACCTTC | -0.341
17 | TAAACTTTGAATTTCATCCAGC | 0.174
18 | TTGCTTAGAGCTGCTGACCCTC | -1.03
19 | TAACATTGCAGCATCCGCAGGT | 0.519

target: PHF20; experiment: as above; conditions: shRNA

Row | Sequence | sensor-assay potency score (higher = more potent)
20 | TTGAATTTACAACTGTCTCCAA | 0.401
21 | TTTTAAACAGTCCACAACTTTG | -1.74
22 | TAAACTTATGGTCTAGGTCGAC | -0.7
23 | TTCTCAATGGAGTCCATCCTGT | -0.423
24 | TTGACAGTCTGAACTACTCCAT | -0.0489
25 | TAAACTTCTCTCGTTTATCAGG | -1.02
26 | TTAACTTTCCTTCTTTATCAGG | -0.815
27 | TTCCTTGTCTTCCTTCTCGTTC | -0.88
28 | TTTGTTACTTCCACAGTCGAAA | -0.866
29 | TTGTGTGAGGACCCACACCTGG | -1.15
30 | TTAATGGGACTTCACATCCTTT | -1.47
31 | TGACAGTCTGAACTACTCCATC | -1.04

target: PHF23; experiment: as above; conditions: shRNA

Row | Sequence | sensor-assay potency score (higher = more potent)
32 | TATGCCAAAACAAAACTGCAGA | -0.479
33 | TTTAACTTCCGCTTCTTGCTCT | 0.601
34 | TTCTCTTGGATGACTTTGCTTT | -0.308
35 | TAACATGTGATCAGATCCCATG | -0.921
36 | TTTTATAGACAACTGTCCCATT | -0.805
37 | TACCATGATGTCCTCGTCCATG | -1.2
38 | TTCAGAGTCTGTATCACTGGGG | 0.423
39 | TTAACTTCCGCTTCTTGCTCTT | 0.475
40 | TTCTTAATCTTAGCACAGGAGA | -1.04
